From PubChem BioAssay (NCI)
Where “and” joins values, the source holds several entries; their conditions need not be identical. Identical values can stand only once. About 79,000 compounds went through this panel and 15% of them were active in at least one assay; those are over-represented in the sample as a whole. The source holds several records for some structures; these can differ, active in one and inactive in another. Calls of active or inactive are those of the source. Cut-off read from the data, not from the text of the source: active = growth inhibition above about 70%; inactive = the rest.

Key:
[1] = NCI Yeast Anticancer Drug Screen. Data for the rad52 strain (AID 147);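 note: 0% = growth of vehicle-treated control cultures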; conditions: S. cerevisiae rad52 mutant growth inhibition, stronger effect = higher value
Outline: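 Compounds are applied to a genetically defined yeast strain lacking normal DNA damage repair, and inhibition of growth is expressed relative to cultures given vehicle only.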

[2] = NCI Yeast Anticancer Drug Screen. Data for the wt1 strain (AID 149);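 note: 0% = growth of vehicle-treated wt1 cultures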; conditions: S. cerevisiae wt1 strain (SPY 50644) growth inhibition, stronger effect = higher value
Outline: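 wt1 strain grown with compound or vehicle; inhibition taken from the growth difference.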

[3] = NCI Yeast Anticancer Drug Screen. Data for the rad50EPP+ strain (AID 151);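 note: 0% = growth of vehicle-treated control cultures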; conditions: S. cerevisiae rad50 mutant strain, stronger effect = higher value
Outline: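 Compounds were applied to the rad50EPP+ yeast strain, which bears a defined DNA repair alteration, and growth inhibition was determined relative to vehicle-treated cultures.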

[4] = NCI Yeast Anticancer Drug Screen. Data for the mgt1 strain (AID 153); conditions: S. cerevisiae mgt1 mutant growth inhibition, stronger effect = higher value
Outline: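 Strain: mgt1 yeast, one of a set carrying defined DNA damage repair or cell cycle control alterations. Compound-treated growth compared with vehicle.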

[5] = NCI Yeast Anticancer Drug Screen. Data for the rad50 strain (AID 155);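 note: 0% = growth of vehicle-only cultures of the same strain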; conditions: S. cerevisiae rad50 strain growth inhibition, stronger effect = higher value
Outline: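 DNA repair mutant yeast, compound exposure, growth read-out; inhibition is taken relative to vehicle.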

[6] = NCI Yeast Anticancer Drug Screen. Data for the mec2-1 strain (AID 157); conditions: S. cerevisiae mec2-1 strain, stronger effect = higher value
Outline: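 Strain: mec2-1 (DNA repair/cell cycle alteration). Compound exposure, then growth measured; inhibition expressed relative to vehicle.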

[7] = NCI Yeast Anticancer Drug Screen. Data for the rad14 strain (AID 159);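 note: 0% = growth of vehicle-treated control cultures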; conditions: S. cerevisiae rad14 strain growth inhibition, stronger effect = higher value
Outline: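 DNA repair-defective yeast, compound-exposed; % growth inhibition derived by comparison with vehicle-treated controls.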

[8] = NCI Yeast Anticancer Drug Screen. Data for the sgs1 mgt1 strain (AID 161);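 note: 0% = growth of cultures given vehicle only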; conditions: S. cerevisiae sgs1 mgt1 strain, stronger effect = higher value
Outline: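 Genetically altered yeast, compound exposure, growth inhibition relative to vehicle.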

[9] = NCI Yeast Anticancer Drug Screen. Data for the CLN2oe strain (AID 163);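 note: 0% = growth of vehicle-only control cultures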; conditions: S. cerevisiae CLN2oe strain, stronger effect = higher value
Outline: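 Growth of a genetically modified yeast strain is measured after compound exposure and compared with cultures given vehicle alone.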

[10] = NCI Yeast Anticancer Drug Screen. Data for the cln2 rad14 strain (AID 165);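 note: 0% = growth equal to vehicle treated cultures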; conditions: S. cerevisiae cln2 rad14 strain, stronger effect = higher value
Outline: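 Compounds are applied to the cln2 rad14 yeast strain, and growth is then compared with that of vehicle-treated cultures to give inhibition.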

[11] = NCI Yeast Anticancer Drug Screen. Data for the bub3 strain (AID 167); conditions: S. cerevisiae bub3 mutant strain, stronger effect = higher value
Outline: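 In this screen, a yeast mutant lacking normal mitotic checkpoint function is challenged with compound. Relative growth versus vehicle gives the inhibition value.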

[12] = NCI Yeast Anticancer Drug Screen. Data for the wt2 strain (AID 169);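 note: 0% = growth of vehicle-treated yeast cultures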; conditions: S. cerevisiae wt2 strain growth inhibition, stronger effect = higher value
Outline: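 This strain belongs to a panel of yeast strains with defined genetic alterations in DNA damage repair or cell cycle control. Compounds are applied, and growth inhibition is measured against vehicle-treated cultures.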

[13] = NCI Yeast Anticancer Drug Screen. Data for the mlh1 strain (AID 171);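 note: 0% = growth of vehicle-treated control cultures of the same strain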; conditions: S. cerevisiae mlh1 strain growth inhibition, stronger effect = higher value
Outline: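 Growth of the mutant yeast strain after compound exposure, expressed as inhibition relative to vehicle-only controls.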

[14] = NCI Yeast Anticancer Drug Screen. Data for the sgs1 strain (AID 173);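 note: 0% = growth of vehicle-only control cultures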; conditions: S. cerevisiae sgs1 mutant, stronger effect = higher value
Outline: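 Growth of a yeast strain bearing a defined genetic alteration is measured after compound treatment. Inhibition is expressed relative to vehicle-only controls.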

[15] = NCI Yeast Anticancer Drug Screen. Data for the mlh1 rad18 strain (AID 175); conditions: S. cerevisiae mlh1 rad18 strain growth inhibition, stronger effect = higher value
Outline: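 Read-out is yeast growth inhibition, calculated against vehicle-only controls. The compound was applied to a strain engineered with DNA damage repair alterations.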

[16] = NCI Yeast Anticancer Drug Screen. Data for the rad18 strain (AID 177); conditions: S. cerevisiae rad18 mutant growth inhibition, stronger effect = higher value
Outline: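 Growth of the mutant yeast strain after compound exposure, normalised to vehicle-only cultures.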

[17] = at 5.0 µM (retest, dose inferred, filed as 0.5)
[18] = at 50.0 µM (retest, dose inferred, filed as 5.0)

Measured: growth inhibition

COc1ccc2[nH]cc([C@@H]3C4CCC(C4)[C@H]3NCc3cccc(CN[C@H]4C5CCC(C5)[C@@H]4c4c[nH]c5ccc(OC)cc45)c3)c2c1
98.3% (active) and 55.8% (inactive): [5]; at 50.0 µM
active: [1]; at 100.0 µM 98% | [2]; at 100.0 µM 93% | [4]; at 100.0 µM 98% | [5]; [18] 99% | [5]; at 100.0 µM 97% | [6]; [18] 99% | [6]; at 100.0 µM 97% | [7]; at 33.0 µM 89% | [7]; at 100.0 µM 98% | [8]; [18] 88% | [9]; at 100.0 µM 92% | [10]; [18] 99% | [10]; at 50.0 µM 99.2% and 77.3% | [11]; [18] 98% | [11]; at 100.0 µM 98% | [12]; at 100.0 µM 99% | [13]; at 100.0 µM 97% | [14]; at 100.0 µM 97% | [15]; [18] 99%
98.8% (active) and 35.2% (inactive): [11]; at 50.0 µM
99.4% (active) and 61% (inactive): [8]; at 50.0 µM
99.2% (active) and 10.9% (inactive): [6]; at 50.0 µM
inactive: [1]; at 1.2 µM -28% | [1]; at 3.7 µM -23% | [1]; at 11.0 µM -20% | [1]; at 33.0 µM 22% | [2]; at 1.2 µM -33% | [2]; at 3.7 µM -43% | [2]; at 11.0 µM -41% | [2]; at 33.0 µM -8% | [3]; at 1.2 µM -19% | [3]; at 3.7 µM -14% | [3]; at 11.0 µM -7% | [3]; at 33.0 µM -23% | [3]; at 100.0 µM 63% | [4]; at 1.2 µM -36% | [4]; at 3.7 µM -47% | [4]; at 11.0 µM -38% | [4]; at 33.0 µM 42% | [5]; at 1.2 µM -36% | [5]; at 3.7 µM -16% | [5]; [17] -15% | [5]; at 11.0 µM -27% | [5]; at 33.0 µM 51% | [6]; at 1.2 µM -61% | [6]; at 3.7 µM -59% | [6]; [17] -2% | [6]; at 11.0 µM -54% | [6]; at 33.0 µM 26% | [7]; at 1.2 µM -30% | [7]; at 3.7 µM -23% | [7]; at 11.0 µM 0% | [8]; [17] -7% | [9]; at 1.2 µM 36% | [9]; at 3.7 µM 33% | [9]; at 11.0 µM 31% | [9]; at 33.0 µM 63% | [10]; [17] 27% | [11]; at 1.2 µM -25% | [11]; at 3.7 µM -32% | [11]; [17] 7% | [11]; at 11.0 µM -18% | [11]; at 33.0 µM 56% | [12]; at 1.2 µM -41% | [12]; at 3.7 µM -42% | [12]; at 11.0 µM -46% | [12]; at 33.0 µM 20% | [13]; at 1.2 µM -68% | [13]; at 3.7 µM -64% | [13]; at 11.0 µM -60% | [13]; at 33.0 µM 61% | [14]; at 1.2 µM -38% | [14]; at 3.7 µM -37% | [14]; at 11.0 µM -45% | [14]; at 33.0 µM -5% | [15]; [17] 2% | [15]; at 50.0 µM 38.5%

COc1cccc2c1C(=O)c1c(O)c3c(c(O)c1C2=O)CC(O)(C(O)CO)CC3OC1CC(N2CCOCC2)C(O)C(C)O1 (stereo unspecified)
active: [1]; at 1.2 µM 96% | [1]; at 3.7 µM 96% | [1]; at 11.0 µM 96% | [1]; at 33.0 µM 96% | [1]; at 100.0 µM 96% | [2]; at 1.2 µM 96% | [2]; at 3.7 µM 96% | [2]; at 11.0 µM 97% | [2]; at 33.0 µM 97% | [2]; at 100.0 µM 97% | [3]; at 1.2 µM 84% | [3]; at 3.7 µM 96% | [3]; at 11.0 µM 97% | [3]; at 33.0 µM 97% | [3]; at 100.0 µM 97% | [4]; at 1.2 µM 97% | [4]; at 3.7 µM 97% | [4]; at 11.0 µM 97% | [4]; at 33.0 µM 98% | [4]; at 100.0 µM 97% | [5]; at 1.2 µM 96% | [5]; at 3.7 µM 97% | [5]; [17] 98% | [5]; at 11.0 µM 97% | [5]; at 33.0 µM 97% | [5]; [18] 98% | [5]; at 100.0 µM 97% | [6]; at 1.2 µM 97% | [6]; at 3.7 µM 97% | [6]; [17] 99% | [6]; at 11.0 µM 98% | [6]; at 33.0 µM 98% | [6]; [18] 99% | [6]; at 50.0 µM 91.3% | [6]; at 100.0 µM 98% | [7]; at 1.2 µM 95% | [7]; at 3.7 µM 96% | [7]; at 11.0 µM 96% | [7]; at 33.0 µM 97% | [7]; at 100.0 µM 97% | [8]; [18] 90% | [8]; at 50.0 µM 91.5% | [9]; at 1.2 µM 96% | [9]; at 3.7 µM 97% | [9]; at 11.0 µM 97% | [9]; at 33.0 µM 98% | [9]; at 100.0 µM 98% | [10]; at 50.0 µM 90.8% | [11]; at 1.2 µM 98% | [11]; at 3.7 µM 98% | [11]; at 11.0 µM 98% | [11]; at 33.0 µM 98% | [11]; [18] 93% | [11]; at 50.0 µM 93.5% | [11]; at 100.0 µM 98% | [12]; at 1.2 µM 96% | [12]; at 3.7 µM 97% | [12]; at 11.0 µM 96% | [12]; at 33.0 µM 97% | [12]; at 100.0 µM 98% | [13]; at 1.2 µM 97% | [13]; at 3.7 µM 97% | [13]; at 11.0 µM 97% | [13]; at 33.0 µM 98% | [13]; at 100.0 µM 98% | [14]; at 1.2 µM 97% | [14]; at 3.7 µM 97% | [14]; at 11.0 µM 97% | [14]; at 33.0 µM 98% | [14]; at 100.0 µM 98% | [15]; [17] 99% | [15]; [18] 98% | [15]; at 50.0 µM 91.1% | [16]; at 1.2 µM 96% | [16]; at 3.7 µM 96% | [16]; at 11.0 µM 97% | [16]; at 33.0 µM 97% | [16]; at 100.0 µM 98%
inactive: [5]; at 50.0 µM 56.9% | [8]; [17] 22% | [10]; [17] 18% | [10]; [18] 61% | [11]; [17] 25%
